# SMARCA2 act – increases SMARCA2 function in MMTV reporter cells; MG213 cells, MMTV-luciferase reporter, dexamethasone, overnight; activation, % at 9.1 µM; 370,000 compounds, 1% hits; in the data active = activation above about 7.8%;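 note: 0% = vehicle wells and 100% = reference activator wells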
# Hsp70 activator – switches on Hsp70 transcription; 200,000 compounds, 0.04% hits; activation, % at 10 µM; HeLa Hsp70 promoter luciferase reporter, luminescence; scaled: vehicle 0, proteasome-inhibitor control 100%;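 active = activation above the mean across all tested compounds plus 3 SD, cutoff set per campaign, cut at about 5.5% in these data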;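 note: 100% = MG132 at 30 µM as the positive control and 0% = DMSO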
# GAA850 FXN act – frataxin GAA850 promoter activation. HEK293 lucGAA850 FXN promoter luciferase reporter, 24 h; percent of 10 µM SAHA response. 360,000 compounds, 0.56% hits. activation, % at 6 µM. AID 540364;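 active = activation above the average of all compounds screened plus 3 SD, cutoff fixed separately per campaign, cut at about 7.5% in these data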;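 note: 0% = DMSO wells and 100% = 10 µM SAHA wells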
# GalR3 antag – antagonists of human GalR3; HEK293 GalR3-CNG cAMP membrane potential fluorescence; galR3 body fused to GalR1 C-terminus; inhibition, % at 3 µM; 360,000 compounds, 0.44% hits;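 active = inhibition above the screen-wide average plus 3 SD, cut at about 13% in these data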;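 note: forskolin and galanin both at EC90 stimulate the cells; cAMP rise reported by CNG channel membrane potential dye signal; 0% = forskolin plus galanin with DMSO and 100% = forskolin alone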
# Target sequence (O60755 1-299 limits assumed): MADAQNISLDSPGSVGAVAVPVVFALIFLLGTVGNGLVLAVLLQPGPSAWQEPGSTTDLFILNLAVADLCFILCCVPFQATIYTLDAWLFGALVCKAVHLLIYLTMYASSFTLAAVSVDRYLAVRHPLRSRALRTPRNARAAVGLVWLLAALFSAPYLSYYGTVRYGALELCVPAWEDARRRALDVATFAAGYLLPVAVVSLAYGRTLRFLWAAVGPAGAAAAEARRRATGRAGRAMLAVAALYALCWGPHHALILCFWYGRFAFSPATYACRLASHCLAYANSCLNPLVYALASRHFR
# HIF act – HIF pathway transcriptional activation | U2OS HRE-luciferase reporter, luminescence; normalized: DMSO 0%, desferrioxamine 100% | activation, % at 7.5 µM (by protocol) | 300,000 compounds, 0.32% hits;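 active = mean activation of at least 10% of the iron chelator positive control signal, with at least half of replicates also reaching 10%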
# GAA30 FXN cntr – GAA30 FXN promoter activation counter-screen; shares compounds with GAA850 FXN act; HEK293 lucGAA30 FXN promoter luciferase, 24 h; DMSO = 0%, 5 µM ipriflavone = 100%; activation, % at 6 µM; 1,900 compounds, 66% hits;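 active = mean activation above the mean of solvent-only control wells plus 3 SD, cut at about 22% in these data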;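 note: counterscreen of GAA850 promoter hits where activity marks nonselective or luminescence artifacts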
# GAA850 confirm – GAA850 FXN promoter activation confirmation; shares compounds with GAA850 FXN act; HEK293 lucGAA850 FXN promoter luciferase reporter, 24 h; 100% = activation by SAHA; activation, % at 6 µM; 1,900 compounds, 86% hits; AID 588351;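 active = mean activation above a set limit taken from the primary screen, cut at about 8% in these data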;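 note: 0% = DMSO wells and 100% = 10 µM SAHA wells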
# Numbers without * were called inactive; · = not tested or not shown. Sampled rows, rich in hits. Any-hit rate of the full collection: about 2.2%.
SMILES,SMARCA2 act,Hsp70 activator,GAA850 FXN act,GalR3 antag,HIF act,GAA30 FXN cntr,GAA850 confirm
COc1ccc2nc(NC(=O)c3ccc(NC(=O)C4CCCO4)cc3)sc2c1 (stereo not given),-2,·,-1,-6,-7,·,·
c1ccc(CNC2CCC23CCC(c2ccccc2)CC3)cc1 (stereo not given),-5,·,·,·,·,·,·
COc1ccc(CNc2ncccc2[N+](=O)[O-])cc1,3,·,1,-10,4,·,·
CN(C)CCNC(=O)c1coc(=O)c(Br)c1,0,0,3,-2,0,·,·
COc1cc(-c2nnc(SCC(=O)N3C(C)CCCC3C)o2)cc(OC)c1OC (stereo not given),3,·,·,·,·,·,·
CCc1sc(C(=O)Nc2ccc3c(c2)OCCO3)cc1Br,7,·,8.0*,-1,3,111*,41*
COc1ccc(Nc2cc(Nc3cccc(OC)c3)ncn2)cc1,4,·,7.8*,-11,-9,85*,26*
Cc1ccccc1Nc1n[nH]c(=S)s1,-2,·,0,-6,·,·,·
COc1cccc(-c2nnc(SCC(=O)N3CCOCC3)o2)c1,2,0,2,2,·,·,·
CC(=O)c1cc2c(C)c(C(=O)c3ccccc3)oc2cc1O,3,0,8.8*,0,-1,122*,39*
CCOC(=O)[C@]12CCCCC/C=C\1N(Cc1ccc(OC)cc1)C(=O)[C@H]2CC(=O)NCc1ccc(OC)c(OC)c1,-4,·,·,·,·,·,·
Cc1cccc(NC(=O)CSCC(=O)Nc2cc(C(F)(F)F)ccc2N2CCOCC2)c1,-2,·,14*,-6,·,-1,9.4*
CC(=O)Nc1ccc(CN(C)CC2CCCN(CCc3cccc(C(F)(F)F)c3)C2)cc1 (stereo not given),1,·,0,-3,0,·,·
Cn1c(/C=N/Nc2nc3ccccc3[nH]2)nc2ccccc21,5,1,8.5*,-4,8,-33,-10
COc1ccccc1NC(=O)c1sc2ncn(CC(=O)Nc3ccccc3)c(=O)c2c1C,-3,·,13*,-7,0,-4,0
NC(=O)c1ccccc1NC(=O)/C=C/C(=O)O,-1,0,2,1,-1,·,·
CC1CCC2(CC1)CCN(CCCOC(=O)Nc1cccc(F)c1)C2=O (stereo not given),-4,·,·,·,·,·,·
CCOC(=O)N1CCN(C(=O)C[C@H]2C[C@@]3(C(=O)OC)C(=C[C@H](C(C)C)O[C@@H]3C3CC3)N(Cc3cccc4ccccc34)C2=O)CC1,-4,·,·,·,·,·,·
O=C(O)c1ccccc1N/N=C/c1cc(Br)cc(Br)c1O,5,·,9.3*,0,3,135*,42*
COc1ccc(N2CCN(CCNS(=O)(=O)c3c(C(C)C)cc(C(C)C)cc3C(C)C)CC2)cc1,-6,·,·,·,·,·,·
COCCCNc1nc2c(-c3cccc(C)c3)nnn2c2ccccc12,5,0,-1,·,1,·,·
COc1ccccc1NS(=O)(=O)c1cc(NC(=O)c2ccccc2C)ccc1N1CCOCC1,0,·,-2,-7,·,·,·
COC(=O)[C@]12C[C@H](CC(=O)N3CCCC3)C(=O)N(CCC3=CCCCC3)C1=C[C@H](C(C)C)O[C@@H]2C1CC1,-5,·,·,·,·,·,·
CCN1CCN(CCCNC(=O)Cn2nc(C)n3nc(-c4ccccc4)cc3c2=O)CC1,-3,·,2,4,0,·,·
CC(=Nc1ccc(Br)cc1)c1sc2ccccc2c1O,2,·,7.9*,-5,3,116*,36*
SMILES,SMARCA2 act,Hsp70 activator,GAA850 FXN act,GalR3 antag,HIF act,GAA30 FXN cntr,GAA850 confirm
CCN(C[C@H]1N[C@@](CC)(C(=O)OC)[C@H]2C(=O)N(Cc3ccccc3)C(=O)[C@@H]12)C(=O)Nc1ccc(C)cc1,-3,·,14*,-1,·,33*,12*
Cc1cc2oc(=O)cc(COC(=O)c3n[nH]c4ccccc34)c2cc1C,3,0,2,2,3,·,·
Cc1cc(C(=O)NN=Cc2cccc(O)c2)n[nH]1,-3,·,·,·,·,·,·
Cc1ccc(-n2c(C)c(C)c3c(NCCO)ncnc32)cc1,1,·,7.9*,-6,4,89*,31*
O=C(Cc1ccccc1)N1CCc2ccccc21,4,0,4,3,1,·,·
CNc1nc(N)c([N+](=O)[O-])c(NCc2ccccc2)n1,-1,0,17*,0,-1,87*,32*
COc1ccc(C(C#N)N2N=C(C)CC2c2ccccc2)cc1OC (stereo not given),0,·,2,-4,0,·,·
CCOc1ccc(NC(=O)c2cc(S(=O)(=O)N3CCCCC3)c[nH]2)cc1,-3,·,12*,1,0,4,3
C[C@@]12C(=O)N(c3cccc(F)c3)C(=O)N1[C@H](c1ccc(Cl)cc1)[C@@H]1C(=O)N(C3CCCCC3)C(=O)[C@@H]12,-2,·,11*,-9,-2,8,5
CC(C)C[C@H]1COc2cccc(N3CCSCC3)c2S(=O)(=O)N1C,1,·,·,·,·,·,·
O=C1[C@H]2[C@@H](c3ccc(F)cc3)N3C(=O)N(c4cccc(Br)c4)C(=O)[C@@]3(Cc3ccc(Cl)cc3)[C@H]2C(=O)N1C1CCCCC1,5,·,0,-8,1,·,·
COc1cc(OC)nc(Nc2nc(C(N)COCc3ccccc3)cs2)n1 (stereo not given),-5,·,7.6*,-4,·,23*,14*
COc1cc(SC)ccc1C(=O)Nc1ncc(Cl)cc1Cl,2,0,9.8*,-1,2,119*,41*
Cc1ccc(S(=O)(=O)CCC(=O)OCC(=O)Nc2cc(S(=O)(=O)N3CCOCC3)ccc2Cl)cc1,2,·,1,-2,·,·,·
CCSc1ccc(-c2cccc([N+](=O)[O-])c2)nn1,1,0,8.5*,3,4,97*,29*
COc1cc(/C=N/NC(=O)c2cccc(NC(=O)c3ccccc3)c2)ccc1O,2,·,-2,10,-1,·,·
COC(=O)c1cccc(CC2(C)C(=O)Nc3cc(-c4ccccc4Cl)ccc32)c1 (stereo not given),-5,·,17*,10,·,58*,31*
Cc1ccnc(NC(=O)CNC(=O)COc2ccccc2)c1,3,·,7.9*,-2,2,100*,40*
CC(C)c1ccc(N(C(=O)c2csnn2)C(C(=O)NC2CCCC2)c2ccncc2)cc1 (stereo not given),0,·,20*,-9,3,67*,24*
CN(C)c1ccc(Cc2cc3c(O)ccc(O)c3cc(Cc3ccc(N(C)C)cc3)c2=O)cc1,-5,·,14*,-1,·,16,23*
